{
  "source": "PubChem BioAssay AID651642",
  "about": "(Sanford-Burnham Center for Chemical Genomics, 2012)",
  "note": "A number with no mark means an inactive call. Calls of active or inactive are those of the source.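 Rule for the calls: active = average half-effect concentration of 10 µM or less in every one of the four cell panels; inactive = the rest.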",
  "data": [
    {"tested_on": "HL-1", "experiment": "protection of cardiomyocytes from stress damage, SAR follow-up, cell-based, panel, H9c2 and HL-1, H2O2, 2-deoxyglucose, ATP luminescence (AID 651642);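 for activity: plate controls were H2O2 plus DMSO for no effect and cells kept without H2O2 for full effect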", "details": "H9c2/HL-1 cardiomyocyte H2O2 oxidative damage, mean of runs; activity: with H2O2, at 0.154 µM; outcome: with H2O2", "values": [
      {"smiles": "COc1ccc2c(c1OC)C(=O)N1c3ccccc3C(=O)N(Cc3cccc(Br)c3)C21", "note": "(configuration not stated)", "activity": "0.759%"},
      {"smiles": "COc1ccc2nc(-c3cc(OC)c(OC)c(OC)c3)cc(C(=O)NCC(=O)Nc3cccc(C(C)=O)c3)c2c1", "activity": "-0.983% (active)"},
      {"smiles": "COc1cc(-c2cc(C(=O)NCC(=O)Nc3cccc(C(C)=O)c3)c3cc(C)ccc3n2)cc(OC)c1OC", "activity": "0.0397%"},
      {"smiles": "COc1cc(-c2cc(C(=O)NCC(=O)Nc3cccc(C(C)=O)c3)c3cccc(Cl)c3n2)cc(OC)c1OC", "activity": "8.31%"},
      {"smiles": "COc1ccc2c(c1OC)C(=O)N1c3ccccc3C(=O)N(Cc3cccc(C)c3)C21", "note": "(configuration not stated)", "activity": "-2.16%"},
      {"smiles": "CCOC(=O)c1cccc(NC(=O)c2cc(-c3cc(OC)c(OC)c(OC)c3)nc3c(Cl)cccc23)c1", "activity": "5.38%"},
      {"smiles": "COc1cc(-c2cc(C(=O)Nc3cccc(C(=O)NCc4ccccc4)c3)c3ccccc3n2)cc(OC)c1OC", "activity": "1.48% (active)"},
      {"smiles": "CCOC(=O)c1cccc(NC(=O)CNC(=O)c2cc(-c3cc(OC)c(OC)c(OC)c3)nc3ccc(F)cc23)c1", "activity": "2.27% (active)"},
      {"smiles": "CCOC(=O)c1cccc(NC(=O)CNC(=O)c2cc(-c3cc(OC)c(OC)c(OC)c3)nc3ccc(Br)cc23)c1", "activity": "-0.604% (active)"},
      {"smiles": "COc1ccc(NC(=O)CNC(=O)c2cc(-c3cc(OC)c(OC)c(OC)c3)nc3ccccc23)cc1", "activity": "3.9% (active)"},
      {"smiles": "COc1cc(-c2cc(C(=O)Nc3cccc(C(=O)Nc4ccccc4)c3)c3ccccc3n2)cc(OC)c1OC", "activity": "-3.29%"},
      {"smiles": "CCOC(=O)c1ccccc1NC(=O)c1cc(-c2cc(OC)c(OC)c(OC)c2)nc2ccccc12", "activity": "-1.41%"},
      {"smiles": "COc1ccc2nc(-c3cc(OC)c(OC)c(OC)c3)cc(C(=O)NCC(=O)Nc3ccc(C(C)=O)cc3)c2c1", "activity": "-1.7% (active)"},
      {"smiles": "COc1ccc2c(c1OC)C(=O)N1c3ccccc3C(=O)N(Cc3ccccn3)C21", "note": "(configuration not stated)", "activity": "1.21%"},
      {"smiles": "CCOC(=O)c1cccc(NC(=O)c2cc(-c3cc(OC)c(OC)c(OC)c3)nc3ccc(Br)cc23)c1", "activity": "0.456%"},
      {"smiles": "COc1cc(-c2cc(C(=O)Nc3cccc(C#N)c3)c3ccccc3n2)cc(OC)c1OC", "activity": "0.75%"},
      {"smiles": "COc1cc(-c2cc(C(=O)Nc3cccc(C(=O)N(C)C)c3)c3ccccc3n2)cc(OC)c1OC", "activity": "0.987% (active)"},
      {"smiles": "CCOC(=O)c1cccc(NC(=O)CNC(=O)c2cc(-c3cc(OC)c(OC)c(OC)c3)nc3ccc(OC)cc23)c1", "activity": "-3.33% (active)"},
      {"smiles": "COc1ccc2nc(-c3cc(OC)c(OC)c(OC)c3)cc(C(=O)Nc3cccc(C(C)=O)c3)c2c1", "outcome": "inactive"},
      {"smiles": "COc1cc(-c2cc(C(=O)NCC(=O)Nc3ccc(C(C)=O)cc3)c3cc(F)ccc3n2)cc(OC)c1OC", "activity": "1.92% (active)"},
      {"smiles": "COc1cccc(CNC(=O)CNC(=O)c2cc(-c3cc(OC)c(OC)c(OC)c3)nc3ccccc23)c1", "activity": "-2.04%"},
      {"smiles": "CCOC(=O)c1cccc(NC(=O)CNC(=O)c2cc(-c3cc(OC)c(OC)c(OC)c3)nc3c(Cl)cccc23)c1", "activity": "-2.82%"},
      {"smiles": "COc1ccc2c(c1OC)C(=O)N1c3ccccc3C(=O)N(Cc3ccccc3C)C21", "note": "(configuration not stated)", "activity": "-0.339%"},
      {"smiles": "COc1cc(-c2cc(C(=O)NCC(=O)Nc3ccc(C(C)=O)cc3)c3cc(C)ccc3n2)cc(OC)c1OC", "activity": "4.62% (active)"},
      {"smiles": "COc1ccc2c(c1OC)C(=O)N1c3ccccc3C(=O)N(Cc3cccc(F)c3)C21", "note": "(configuration not stated)", "activity": "0.0397%"},
      {"smiles": "COc1cc(-c2cc(C(=O)Nc3cccc(C(C)=O)c3)c3cc(F)ccc3n2)cc(OC)c1OC", "activity": "-2.5% (active)"},
      {"smiles": "COc1ccccc1CN1C(=O)c2ccccc2N2C(=O)c3c(ccc(OC)c3OC)C12", "note": "(configuration not stated)", "activity": "1.25%"},
      {"smiles": "COc1ccc2c(c1OC)C(=O)N1c3ccccc3C(=O)N(Cc3ccncc3)C21", "note": "(configuration not stated)", "activity": "0.0397%"},
      {"smiles": "COc1cc(-c2cc(C(=O)Nc3cccc(C(=O)O)c3)c3ccccc3n2)cc(OC)c1OC", "activity": "1.9%"},
      {"smiles": "COc1cc(-c2cc(C(=O)NCC(=O)Nc3cccc(C(C)=O)c3)c3ccccc3n2)cc(OC)c1OC", "activity": "-2.38% (active)"},
      {"smiles": "COc1ccc2c(c1OC)C(=O)N1c3ccccc3C(=O)N(Cc3cccc(Cl)c3Cl)C21", "note": "(configuration not stated)", "activity": "4.4%"},
      {"smiles": "COc1cc(-c2cc(C(=O)Nc3cccc(C(=O)N4CCOCC4)c3)c3ccccc3n2)cc(OC)c1OC", "activity": "-0.415%"}
    ]}
  ]
}
